{"source": "PubChem BioAssay AID1445", "about": "(SRMLSC, 2008)", "note": "Screen size: about 220,000 compounds; about 910 (0.41%) were called active. The sample holds actives, similar compounds and a random draw of the others, so the mix is not that of the screen.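 How the source made its calls: active means primary inhibition above the hit cutoff, then over 50% inhibition at one or more dose response concentrations (cut at about 23% in these data, passing the limit was not always enough); inconclusive means conflicting primary data, or primary hits not chosen for dose response; inactive means low primary inhibition, or under 50% at every dose.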 Potency and affinity values are given separately.", "data": [{"target": "Aminopeptidase N (Plasmodium falciparum (isolate 3D7)) (UniProt O96935)", "sequence (O96935 whole entry, looked up)": "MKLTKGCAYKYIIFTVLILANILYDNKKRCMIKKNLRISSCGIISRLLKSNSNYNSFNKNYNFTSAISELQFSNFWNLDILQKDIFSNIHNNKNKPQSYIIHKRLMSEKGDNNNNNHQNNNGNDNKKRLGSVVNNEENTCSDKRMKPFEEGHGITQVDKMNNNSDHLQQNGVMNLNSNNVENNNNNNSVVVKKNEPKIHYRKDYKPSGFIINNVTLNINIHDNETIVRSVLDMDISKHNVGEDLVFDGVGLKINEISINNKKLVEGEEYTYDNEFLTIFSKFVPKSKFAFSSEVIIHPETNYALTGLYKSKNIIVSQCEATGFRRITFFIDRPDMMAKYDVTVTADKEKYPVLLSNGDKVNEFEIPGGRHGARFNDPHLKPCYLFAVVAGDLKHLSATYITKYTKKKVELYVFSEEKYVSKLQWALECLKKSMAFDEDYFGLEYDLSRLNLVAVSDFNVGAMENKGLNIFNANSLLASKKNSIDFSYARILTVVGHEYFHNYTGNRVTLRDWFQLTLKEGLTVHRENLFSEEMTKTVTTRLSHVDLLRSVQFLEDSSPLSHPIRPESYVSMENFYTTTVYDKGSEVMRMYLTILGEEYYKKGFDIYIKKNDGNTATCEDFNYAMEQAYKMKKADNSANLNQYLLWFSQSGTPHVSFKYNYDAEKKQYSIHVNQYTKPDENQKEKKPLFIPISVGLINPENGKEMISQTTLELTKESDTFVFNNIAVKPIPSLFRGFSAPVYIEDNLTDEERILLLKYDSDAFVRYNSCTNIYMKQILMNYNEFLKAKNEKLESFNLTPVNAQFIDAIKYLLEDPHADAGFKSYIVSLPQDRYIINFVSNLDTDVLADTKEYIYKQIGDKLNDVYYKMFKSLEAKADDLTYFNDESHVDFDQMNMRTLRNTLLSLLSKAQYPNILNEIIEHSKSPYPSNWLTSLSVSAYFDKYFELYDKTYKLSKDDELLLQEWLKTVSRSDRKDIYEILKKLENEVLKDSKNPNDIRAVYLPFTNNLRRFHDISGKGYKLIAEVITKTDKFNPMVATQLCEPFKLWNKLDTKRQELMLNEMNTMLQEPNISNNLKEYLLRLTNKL", "experiment": "malaria alanyl aminopeptidase activity blockers – biochemical, fluorogenic H-Leu-NHMec substrate, 1536-well (AID 1445);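 further: plate controls were DMSO full reaction for no effect and no enzyme background for full effect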", "settings": "recombinant M1AAP, H-Leu-NHMec fluorogenic kinetic assay; at 30 µM, hits give high values unless noted", "values": [{"smiles": "O=C(N/N=C/c1cc(Br)ccc1O)Nc1ccccc1", "inhibition": "2.93% (inactive)"}, {"smiles": "C=CCNC(=S)N1CCC(C(=O)c2ccc(OC)cc2)CC1", "inhibition": "8.35% (inactive)"}, {"smiles": "CCC(C)[C@H](NC(=O)Nc1ccc(C(C)=O)cc1)C(=O)OC", "note": "(some centres not stated)", "inhibition": "-5.32% (inactive)"}, {"smiles": "O=C(Nc1ccc(C(F)(F)F)cc1)c1ccccc1Br", "inhibition": "-2.21% (inactive)"}, {"smiles": "O=C(O)c1cccc(S(=O)(=O)Nc2ccc(O)c(Sc3nc4ccccc4s3)c2)c1", "inhibition": "22.2% (inactive)"}, {"smiles": "CCCC(c1nnnn1CC1CCCO1)N1CCN(c2ccccc2)CC1", "note": "(configuration not stated)", "inhibition": "7.5% (inactive)"}, {"smiles": "CCC1=NN2C(=N)/C(=C\\c3cccn3-c3ccc(Cl)cc3)C(=O)N=C2S1", "inhibition": "8.09% (inactive)"}, {"smiles": "CC(=C\\c1ccccc1)/C=C1/SC(=S)N(C(C(=O)O)C(C)C)C1=O", "note": "(configuration not stated)", "inhibition": "8.4% (inactive)"}, {"smiles": "CC(C)(C)NC(=O)Cn1c(SCC(N)=O)nc2ccccc21", "inhibition": "2.96% (inactive)"}, {"smiles": "O=C(O)CCC(=O)Nc1nc2ccccc2s1", "inhibition": "1.12% (inactive)"}, {"smiles": "Cc1onc(-c2ccccc2)c1NC(=O)Nc1c(-c2ccccc2)noc1C", "inhibition": "5.84% (inactive)"}, {"smiles": "COc1ccc(/C=N/NC(=O)CSCC(=O)Nc2ccccc2)cc1", "inhibition": "0.01% (inactive)"}, {"smiles": "CCOC(=O)c1ccc(Nc2nnc(C)c3ccccc23)cc1", "inhibition": "6.41% (inactive)"}, {"smiles": "COc1ccc(C2C(C(=O)OCC(=O)Nc3ccc(C)cc3)CCC(=O)N2c2ccc(OC)cc2)cc1", "note": "(configuration not stated)", "inhibition": "23.9% (active)"}, {"smiles": "CCC(C)(C)n1nnnc1C(c1ccc2ncccc2c1)N1CCN(c2ccc(O)cc2)CC1", "note": "(configuration not stated)", "inhibition": "4.2% (inactive)"}, {"smiles": "COC(=O)c1ccc(CSc2nc(C(F)(F)F)c3c(c2C#N)CCC3)o1", "inhibition": "3.42% (inactive)"}, {"smiles": "COc1ccc(NC(=O)c2ccc3c(SCC(=O)O)c4c(nc3c2)CCCC4)cc1Cl", "inhibition": "6.4% (inactive)"}, {"smiles": "CN1C(=O)/C(=C/c2coc3ccc(O)cc3c2=O)SC1=S", "inhibition": "-2.96% (inactive)"}, {"smiles": "O=C(COC(=O)CCc1ccc(S(=O)(=O)N2CCOCC2)cc1)NCc1ccccc1Cl", "inhibition": "-2.82% (inactive)"}, {"smiles": "O=C(NN=C1CCN(Cc2ccccc2)CC1)c1ccccc1O", "inhibition": "8.75% (inactive)"}, {"smiles": "O=C(NC1CCN(C(=S)NCc2ccco2)CC1)c1ccc(F)cc1", "inhibition": "14.1% (inactive)"}, {"smiles": "O=C(N/N=C(/CC(=O)c1cccs1)C(F)(F)F)c1ccc(O)cc1", "inhibition": "30.4% (inactive)"}, {"smiles": "CCC(CC)c1nnc(NC(=O)c2ccc3ccccc3n2)s1", "inhibition": "44% (inactive)"}, {"smiles": "COc1ccc(OC)c(C2=NOC(C(=O)Nc3cccnc3)C2)c1", "note": "(configuration not stated)", "inhibition": "7.85% (inactive)"}, {"smiles": "COc1ccc([N+](=O)[O-])cc1NS(=O)(=O)c1ccccc1", "inhibition": "6.84% (inactive)"}, {"smiles": "CN(c1ccccc1C(=O)Nc1ccc(F)c(F)c1)S(C)(=O)=O", "inhibition": "0.14% (inactive)"}, {"smiles": "N/C(Cc1nc(-c2ccc(Br)cc2)cs1)=N\\O", "inhibition": "1.76% (inactive)"}, {"smiles": "Cc1cc(C)n(CC(=O)N/N=C/c2ccc([N+](=O)[O-])s2)n1", "inhibition": "13.2% (inactive)"}, {"smiles": "O=C(NCc1ccccc1)C1=C[C@H](c2coc3ccccc3c2=O)C[C@H](OCCCCO)O1", "inhibition": "6.04% (inactive)"}, {"smiles": "CCCCCCCCCc1nc2sc3c(c2c(=O)n1NC(=O)c1ccccc1[N+](=O)[O-])CC(C)(C)OC3", "inhibition": "-2.36% (inactive)"}, {"smiles": "CS(=O)(=O)N(CC(=O)Nc1ccccc1Cl)c1ccc(Cl)cc1", "inhibition": "4.49% (inactive)"}, {"smiles": "O=C(/C(=C/O)N=Nc1ccc(Cl)cc1)c1ccncc1", "inhibition": "0.62% (inactive)"}, {"smiles": "Cc1cc2cc(C(c3nnnn3Cc3ccco3)N3CCc4ccccc4C3)c(=O)[nH]c2cc1C", "note": "(configuration not stated)", "inhibition": "14% (inactive)"}, {"smiles": "Cc1ccc(/C=N/NC(=O)c2cccs2)cc1[N+](=O)[O-]", "inhibition": "5.44% (inactive)"}, {"smiles": "CCn1c(SCC(=O)NCC2CCCO2)nnc1-c1ccccc1", "note": "(configuration not stated)", "inhibition": "1.77% (inactive)"}, {"smiles": "COc1cc(NC(=O)CN(C)Cc2cccc(F)c2)c(C)cc1[N+](=O)[O-]", "inhibition": "13.2% (inactive)"}, {"smiles": "COc1ccc(C(=O)/C=C/Nc2cc(C)on2)cc1", "inhibition": "8.8% (inactive)"}, {"smiles": "Cn1c(=O)c2cc(S(=O)(=O)Nc3cc(C(=O)O)cc(C(=O)O)c3)ccc2n(C)c1=O", "inhibition": "2.45% (inactive)"}, {"smiles": "Cc1ccc2nc(-c3ccc(NC(=O)COCC(=O)O)cc3)sc2c1", "inhibition": "14.2% (inactive)"}, {"smiles": "Cc1cccn2c(=O)c3cc(C(=O)NCc4ccco4)c(=N)n(C(C)C)c3nc12", "inhibition": "18.3% (inactive)"}, {"smiles": "CC(=O)Nc1ccc2nc(SCC(=O)N3CCOCC3)sc2c1", "inhibition": "2.3% (inactive)"}, {"smiles": "O=c1c2ccccc2nc(-c2ccc(Cl)c(Cl)c2)n1O", "inhibition": "0.17% (inactive)"}, {"smiles": "CCN(CC)S(=O)(=O)c1ccc(C(=O)Nc2ccc3c(c2)OCCO3)cc1", "inhibition": "4.24% (inactive)"}, {"smiles": "O=C(N1CCOCC1)C1(c2ccc(Cl)cc2)CCCC1", "inhibition": "-5.21% (inactive)"}, {"smiles": "N#C/C(=C/c1ccncc1)c1nc2ccccc2s1", "inhibition": "-2.18% (inactive)"}, {"smiles": "COc1ccccc1-c1c(C)oc2c(CN3CCN(C)CC3)c(O)ccc2c1=O", "inhibition": "8.67% (inactive)"}, {"smiles": "N#CC(C#N)=C1C=CC=CN1/C(=C\\c1ccco1)C(=O)c1ccc(-c2ccccc2)cc1", "inhibition": "18.3% (inactive)"}, {"smiles": "COc1cccc(OC)c1NC(=O)CN1CCC(NC(=O)c2cccc(F)c2)CC1", "inhibition": "20.7% (inactive)"}, {"smiles": "Cc1cccc(N(CC(=O)NC(C)(C)C)C(=O)CS(=O)CC(=O)Nc2ccc3c(c2)OCO3)c1", "note": "(configuration not stated)", "inhibition": "3.73% (inactive)"}, {"smiles": "CCCN(CC1CC1)C(=S)NC(=O)C1CC1", "inhibition": "3.89% (inactive)"}, {"smiles": "CCC(C)(C)NC(=O)CN(C(=O)CCC(=O)Nc1cc(C)ccn1)c1ccc2c(c1)OCO2", "inhibition": "10.3% (inactive)"}, {"smiles": "N#Cc1c(NC(=O)Cn2c(=O)oc3ccccc32)oc(-c2ccccc2)c1-c1ccccc1", "inhibition": "4.71% (inactive)"}, {"smiles": "CCCCN1CNC(=S)N(c2ccccc2OCC)C1", "inhibition": "1.13% (inactive)"}, {"smiles": "CCOC(=O)Cc1csc(NC(=O)CC(C)(C)CC(=O)O)n1", "inhibition": "-4.17% (inactive)"}, {"smiles": "Cc1ccsc1/C=N/NC(=O)c1ccc([N+](=O)[O-])cc1", "inhibition": "4% (inactive)"}, {"smiles": "Cc1cc(C)c(S(=O)(=O)NCC(=O)O)cc1C", "inhibition": "-7.15% (inactive)"}, {"smiles": "Brc1cc2c(cc1C1Nc3ccccc3C3C=CCC31)OCO2", "note": "(configuration not stated)", "inhibition": "6.9% (inactive)"}, {"smiles": "CC(C(=O)O)N1C(=O)/C(=C/C=C/c2ccco2)SC1=S", "note": "(configuration not stated)", "inhibition": "10.5% (inactive)"}, {"smiles": "Cc1ccc(-c2csc3ncn(CC(=O)N4CCOCC4)c(=O)c23)cc1C", "inhibition": "16.1% (inactive)"}, {"smiles": "CCCCOc1ccc(C(=O)O)cc1", "inhibition": "9.1% (inactive)"}, {"smiles": "O=[n+]1c2c(n([O-])c3cc(Br)ccc31)CCC2", "inhibition": "16.4% (inactive)"}, {"smiles": "O=C(O)CCC(=O)OC1CC2CCC1C2", "note": "(configuration not stated)", "inhibition": "-3.14% (inactive)"}, {"smiles": "CC(=O)COC(=O)C1CC(=O)N(c2ccc(C)c(C)c2)C1", "note": "(configuration not stated)", "inhibition": "3.99% (inactive)"}, {"smiles": "[2H]c1c([2H])c([2H])c(-c2nc(N3CCCCCC3)sc2C(=O)c2ccccc2)c([2H])c1[2H]", "inhibition": "6.9% (inactive)"}, {"smiles": "CCOc1cc(/C=C2\\SC(=O)N(c3ccc(O)cc3)C2=O)ccc1O", "inhibition": "15.2% (inactive)"}, {"smiles": "O=C1CCCc2oc3c(cc(NS(=O)(=O)c4ccc5c6c(cccc46)C(=O)N5)c4ccccc43)c21", "inhibition": "3.6% (inactive)"}, {"smiles": "COc1cc(-c2cc(=O)c3c(O)cc(O)cc3o2)ccc1O", "inhibition": "12.4% (inactive)"}, {"smiles": "O=C(c1cccnc1)N1CCN(c2ccccc2Cl)CC1", "inhibition": "-11.5% (inactive)"}, {"smiles": "COc1ccccc1NC(=O)Cn1nc(Cc2cccnc2)c2ccccc2c1=O", "inhibition": "4.36% (inactive)"}, {"smiles": "O=C(CNC(=O)c1ccc(F)cc1)Nc1ccccc1C(F)(F)F", "inhibition": "-1.13% (inactive)"}, {"smiles": "O=C(O)CCCC(=O)Nc1cc([N+](=O)[O-])ccc1O", "inhibition": "7.33% (inactive)"}, {"smiles": "O=C(NCCCc1ccccc1)C1CC(=O)N(c2ccc3c(c2)OCCO3)C1", "note": "(configuration not stated)", "inhibition": "2.32% (inactive)"}, {"smiles": "O=C(CNC(=O)c1ccc(S(=O)(=O)N2CCCC2)cc1)N/N=C/c1ccc(Cl)cc1", "inhibition": "3.87% (inactive)"}, {"smiles": "Cc1nc(/C(=N/O)C(N)=O)cs1", "inhibition": "3.08% (inactive)"}, {"smiles": "O=C(Nc1cccc(O)c1)c1cnn2cccnc12", "inhibition": "13.6% (inactive)"}, {"smiles": "CC(C)N(C)C1CCN(C(=O)Nc2ccc(Cl)c(Cl)c2)CC1", "inhibition": "6.97% (inactive)"}, {"smiles": "O=C(N/N=C/c1cccc([N+](=O)[O-])c1)c1cc(-c2ccc3c4c(cccc24)CC3)n[nH]1", "inhibition": "6.89% (inactive)"}, {"smiles": "O=C(O)CCC(=O)N(Cc1cccnc1)Cc1cccc(F)c1", "inhibition": "6.62% (inactive)"}, {"smiles": "COc1ccc(NC(=O)c2oc3ccccc3c2NC(=O)c2ccc3c(c2)OCO3)cc1", "inhibition": "2.18% (inactive)"}, {"smiles": "COc1ccc(N=Cc2cc(Cc3ccccc3Cl)cc([N+](=O)[O-])c2O)cc1OC", "inhibition": "10.4% (inactive)"}, {"smiles": "CCOC(=O)N1CCN(C(=O)CCCOc2ccccc2)CC1", "inhibition": "3.31% (inactive)"}, {"smiles": "COc1ccc(N(CC(=O)Nc2ccccc2C(=O)NCc2ccco2)S(C)(=O)=O)cc1", "inhibition": "3.79% (inactive)"}, {"smiles": "O=C(NCCCn1ccnc1)/C(=C\\c1cccs1)NC(=O)c1ccco1", "inhibition": "2.24% (inactive)"}, {"smiles": "O=C1CC(c2ccccc2F)c2c(c3ccccc3[nH]c2=O)O1", "note": "(configuration not stated)", "inhibition": "0.7% (inactive)"}, {"smiles": "Cc1cc(NC(=O)CN2C(=O)NC(C)(c3ccc(OC(F)F)cc3)C2=O)no1", "note": "(configuration not stated)", "inhibition": "7.82% (inactive)"}, {"smiles": "OC(c1cccs1)c1nccc2ccccc12", "note": "(configuration not stated)", "inhibition": "-3.89% (inactive)"}, {"smiles": "CCOc1ccc(S(=O)(=O)Nc2cc(OC)ccc2OC)cc1", "inhibition": "4.04% (inactive)"}, {"smiles": "Nc1ccccc1SCc1ccccc1Cl", "inhibition": "1.31% (inactive)"}, {"smiles": "COc1ccccc1CNC(=O)C(Cc1c[nH]c2ccccc12)NC(=O)OCc1ccccc1", "note": "(configuration not stated)", "inhibition": "2.3% (inactive)"}, {"smiles": "Cc1cc(C(=O)N/N=C/c2cc(Cl)cc([N+](=O)[O-])c2O)c2ccccc2n1", "inhibition": "30.4% (inactive)"}, {"smiles": "CC(=O)Cc1nsc(NC(=O)c2ccc(COc3ccc(C)cc3)o2)n1", "inhibition": "8.72% (inactive)"}, {"smiles": "Cc1ccc(-c2cc(NC(=O)CSc3n[nH]c(N)n3)n(-c3ccccc3)n2)cc1", "inhibition": "3.01% (inactive)"}]}]}
